PubChem BioAssay AID1159580 (chemical genetic matrix, 2015)
Among all 5,500 compounds or so, about 2,000 (36%) were called active. Roughly 18% stayed inconclusive and do not appear here. The list shows a part of the results. A number with no mark means an inactive call. Cut-off read from the data, not from the text of the source: active = normalized growth mostly below about 0.91 (no sharp cut-off); inconclusive = no clear call, values can overlap the other calls; inactive = mostly above about 0.92.

Assay: chemical genetic growth profiling, strain panel (AID 1159580);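 note: tested at 20 µM; growth read once vehicle control cultures reached saturation at 30 °C; 1 = growth at the plate median or of vehicle wells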
Conditions: S. cerevisiae deletion strains, growth OD

## NC(N)=Nc1nc(-c2cc(Cl)sc2Cl)cs1
Locus YAR019C, strain CDC15, stronger effect = lower value
  normalized growth: 0.994
Locus YBL105C, strain PKC1, stronger effect = lower value
  normalized growth: 0.998
Locus YBR135W, strain CKS1, stronger effect = lower value
  normalized growth: 0.987
Locus YBR136W, strain MEC1, stronger effect = lower value
  normalized growth: 0.99
Locus YBR160W, strain CDC28, stronger effect = lower value
  normalized growth: 0.99
Locus YDL017W, strain CDC7, stronger effect = lower value
  normalized growth: 0.993
Locus YDL028C, strain MPS1, stronger effect = lower value
  normalized growth: 0.985
Locus YDL101C, strain DUN1, stronger effect = lower value
  normalized growth: 0.966
Locus YDL108W, strain KIN28, stronger effect = lower value
  normalized growth: 0.988
Locus YDL132W, strain cdc53, stronger effect = lower value
  normalized growth: 0.979
Locus YDL214C, strain PRR2, stronger effect = lower value
  normalized growth: 0.934
Locus YDR052C, strain DBF4, stronger effect = lower value
  normalized growth: 0.99
Locus YDR054C, strain cdc34, stronger effect = lower value
  normalized growth: 0.973
Locus YDR226W, strain ADK1, stronger effect = lower value
  normalized growth: 0.974
Locus YDR477W, strain SNF1, stronger effect = lower value
  normalized growth: 0.944
Locus YER123W, strain YCK3, stronger effect = lower value
  normalized growth: 0.862
Locus YER133W, strain GLC7, stronger effect = lower value
  normalized growth: 0.905
Locus YFL009W, strain cdc4, stronger effect = lower value
  normalized growth: 0.983
Locus YFL029C, strain CAK1, stronger effect = lower value
  normalized growth: 0.988
Locus YFR003C, strain YPI1, stronger effect = lower value
  normalized growth: 0.986
Locus YFR019W, strain FAB1, stronger effect = lower value
  normalized growth: 0.947
Locus YFR028C, strain CDC14, stronger effect = lower value
  normalized growth: 0.982
Locus YGR040W, strain KSS1, stronger effect = lower value
  normalized growth: 0.942
Locus YGR052W, strain FMP48, stronger effect = lower value
  normalized growth: 0.935
Locus YGR092W, strain DBF2, stronger effect = lower value
  normalized growth: 0.945
Locus YHR030C, strain SLT2, stronger effect = lower value
  normalized growth: 0.821 (active)
Locus YHR079C, strain IRE1, stronger effect = lower value
  normalized growth: 0.897
Locus YHR082C, strain KSP1, stronger effect = lower value
  normalized growth: 1
Locus YHR205W, strain SCH9, stronger effect = lower value
  normalized growth: 0.904
Locus YIL147C, strain SLN1, stronger effect = lower value
  normalized growth: 0.987
Locus YJL095W, strain BCK1, stronger effect = lower value
  normalized growth: 0.826
Locus YJL128C, strain PBS2, stronger effect = lower value
  normalized growth: 0.922
Locus YJL157C, strain FAR1, stronger effect = lower value
  normalized growth: 0.932
Locus YJR016C, strain ILV3, stronger effect = lower value
  normalized growth: 0.997
Locus YJR066W, strain TOR1 (second series), stronger effect = lower value
  normalized growth: 0.886
Locus YJR066W, strain TOR1, stronger effect = lower value
  normalized growth: 0.997
Locus YKL048C, strain ELM1, stronger effect = lower value
  normalized growth: 0.947
Locus YKL067W, strain YNK1, stronger effect = lower value
  normalized growth: 0.932
Locus YKL101W, strain HSL1, stronger effect = lower value
  normalized growth: 0.93
Locus YKL193C, strain SDS22, stronger effect = lower value
  normalized growth: 0.985
Locus YKL203C, strain TOR2, stronger effect = lower value
  normalized growth: 0.988
Locus YLR113W, strain HOG1, stronger effect = lower value
  normalized growth: 0.757 (active)
Locus YLR133W, strain CKI1, stronger effect = lower value
  normalized growth: 0.958
Locus YLR403W, strain SFP1, stronger effect = lower value
  normalized growth: 0.962
Locus YML070W, strain DAK1, stronger effect = lower value
  normalized growth: 0.901
Locus YMR001C, strain CDC5, stronger effect = lower value
  normalized growth: 0.993
Locus YMR205C, strain PFK2 (second series), stronger effect = lower value
  normalized growth: 0.948
Locus YMR277W, strain FCP1, stronger effect = lower value
  normalized growth: 0.985
Locus YNL006W, strain LST8, stronger effect = lower value
  normalized growth: 0.984
Locus YNL020C, strain ARK1, stronger effect = lower value
  normalized growth: 0.96
Locus YNL161W, strain CBK1, stronger effect = lower value
  normalized growth: 0.989
Locus YNL183C, strain NPR1, stronger effect = lower value
  normalized growth: 0.988
Locus YNL207W, strain RIO2, stronger effect = lower value
  normalized growth: 0.989
Locus YNL222W, strain SSU72, stronger effect = lower value
  normalized growth: 0.99
Locus YNL307C, strain MCK1 (second series), stronger effect = lower value
  normalized growth: 0.927
Locus YOL078W, strain AVO1, stronger effect = lower value
  normalized growth: 0.986
Locus YOL136C, strain PFK27, stronger effect = lower value
  normalized growth: 0.91
Locus YOR061W, strain CKA2, stronger effect = lower value
  normalized growth: 0.983
Locus YOR119C, strain RIO1, stronger effect = lower value
  normalized growth: 0.981
Locus YOR231W, strain MKK1, stronger effect = lower value
  normalized growth: 0.935
Locus YOR329C, strain SCD5, stronger effect = lower value
  normalized growth: 0.995
Locus YPL031C, strain PHO85, stronger effect = lower value
  normalized growth: 0.93
Locus YPL153C, strain RAD53, stronger effect = lower value
  normalized growth: 0.921
Locus YPL204W, strain HRR25, stronger effect = lower value
  normalized growth: 0.921
Locus YPL209C, strain IPL1, stronger effect = lower value
  normalized growth: 0.99
Locus YPL256C, strain CLN2, stronger effect = lower value
  normalized growth: 0.89
Locus YPR025C, strain CCL1, stronger effect = lower value
  normalized growth: 0.992
Locus YPR106W, strain ISR1, stronger effect = lower value
  normalized growth: 0.985
Locus YPR111W, strain DBF20, stronger effect = lower value
  normalized growth: 0.974
Strain NNK1, stronger effect = lower value
  normalized growth: 0.971
Strain TSCII, stronger effect = lower value
  normalized growth: 0.985
